For 42 sequences, binding signal results are on record in publication PMC7819943, “Rice protein-binding microarrays: a tool to detect cis-acting elements near promoter regions in rice”.

Over roughly 68,000 sequences, “fluorescence intensity (a.u.)” has its median near 9,100; the highest 2% begin near 16,000. The full list was thinned out, with the highest values kept by preference.

The target of this assay is OsWRKY34 (Oryza sativa, UniProt Q0JBA9 1-250). Put plainly: protein-binding microarray (RPBM); PBS, 2% BSA, 51.3 ng/ul salmon testes DNA, 50 uM zinc acetate, 200 nM TF, 25 C, 1 h; high values mean tight binding. Particulars: protein: recombinant; tags: N-terminal polyhistidine and DsRed monomer fusion (pET32a); label: CyDye5-dUTP incorporated in the synthesized complementary strand; 3' TTTTT single-stranded linker to array surface; dsDNA, one strand shown. In a few lines: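 Transcription factors were each fused at the N-terminus to a polyhistidine tag plus DsRed and expressed in E. coli BL21-CodonPlus before Ni–NTA purification. Binding to a double-stranded custom Agilent array was carried out with 200 nM protein at 25 °C for 1 h in PBS, 2% BSA, salmon testes DNA and 50 µM zinc acetate. The binding signal is per-feature fluorescence intensity, in arbitrary units, on an Axon 4000B scanner.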
Chain of OsWRKY34 (Q0JBA9 entry or part of it): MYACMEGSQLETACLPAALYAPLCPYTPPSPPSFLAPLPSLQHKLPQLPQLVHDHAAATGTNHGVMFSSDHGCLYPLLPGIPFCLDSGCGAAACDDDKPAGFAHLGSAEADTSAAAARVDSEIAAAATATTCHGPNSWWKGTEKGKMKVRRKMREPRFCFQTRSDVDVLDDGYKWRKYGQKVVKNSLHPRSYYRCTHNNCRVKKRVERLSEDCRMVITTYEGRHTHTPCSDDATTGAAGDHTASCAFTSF
As for “ACCTATCTTTCTCTATTTTTTATTTTTTTAGCGAAACACACGGAGTCACCTAGTGCAG”, the binding signal is 9780 fluorescence intensity (a.u.). “GCTTCGGCCCAACAACATTCCACTCGGCCCAACAACCACCCGGAGTCACCTAGTGCAG”: the binding signal was 9750 fluorescence intensity (a.u.).

Take “TCCTTTCCTACATGTCGCCTTTGCCGTCGCCTCAACCACACGGAGTCACCTAGTGCAG”: the binding signal was 14200 fluorescence intensity (a.u.). In the case of “CATCCGATTCCTATGTATTTCTTGCGGTCTAATCAAACGACGGAGTCACCTAGTGCAG”, the binding signal is 10200 fluorescence intensity (a.u.).

In the case of “TTTTCCGTGTTTTCCGTTTCTGTTTGTTTGGCTTTTTTTTCGGAGTCACCTAGTGCAG”, the binding signal is 18600 fluorescence intensity (a.u.). Regarding “ACATGCAACAGTGTGTCGTGCTTGTATTTCTGTTATCTGACGGAGTCACCTAGTGCAG”, the binding signal was 8660 fluorescence intensity (a.u.). As for “TTTATACATGGTTTGTGTTTTTCTCACTTTGGGTTGGGGACGGAGTCACCTAGTGCAG”, the figure is 18000 fluorescence intensity (a.u.).

“GCCGCCGCCGCCGCCCGCGCCGATCCCCATCCATCCCGCACGGAGTCACCTAGTGCAG”: the binding signal is 8970 fluorescence intensity (a.u.). The figure for “CTTCGTTTTTTAATAGATGACGCCGTTGACTTTTTCTCACCGGAGTCACCTAGTGCAG” is 22000 fluorescence intensity (a.u.); for “AGGATCGAGGAATTCAGTTAAGCAAAAATATTTATACATGCGGAGTCACCTAGTGCAG” it is 47600 fluorescence intensity (a.u.). As for “TCTCTTCCTTGCTGTGGTGGCGGCGGGCGGGAGGGCGGCGCGGAGTCACCTAGTGCAG”, the figure is 35000 fluorescence intensity (a.u.). The figure for “ACTTTTTCCGAACCAAAATGGACTTCTTCCTTACGGTTACCGGAGTCACCTAGTGCAG” is 8390 fluorescence intensity (a.u.). Turning to “CCTCTCCCTACTACTGTCGTATCGTCTCCTACCTCGCCTCCGGAGTCACCTAGTGCAG”, the binding signal was 8340 fluorescence intensity (a.u.). “AAACCCTCTCTCTCTCTCTCTCTCACACACACACGCAAACCGGAGTCACCTAGTGCAG”: the binding signal was 10300 fluorescence intensity (a.u.). As for “ACCCACCACATCGACGCGACCACACTCCACACAAGCCATGCGGAGTCACCTAGTGCAG”, the figure is 10100 fluorescence intensity (a.u.); as for “GGCACCGGCGGAGGGGCGCGGGAGGGGAGGCGGCGGCGAGCGGAGTCACCTAGTGCAG”, 15600 fluorescence intensity (a.u.); as for “AAGAAATCTCTTTGAAAAACTTGCATGCTAACTTGAGACGCGGAGTCACCTAGTGCAG”, 44900 fluorescence intensity (a.u.). Take “CGCAGTCCGAAGTTGATTTTTTTTTTTTTTACGGAGTACTCGGAGTCACCTAGTGCAG”: the binding signal is 8250 fluorescence intensity (a.u.).

On to “ACCATTGATTTTTCAGTACGTGTTTGACCATTCGTCTTATCGGAGTCACCTAGTGCAG”, for which the binding signal is 13300 fluorescence intensity (a.u.). The figure for “CCCACATCAAAACCTTGAATTTTCACAGTTTCTTGCATTTCGGAGTCACCTAGTGCAG” is 9890 fluorescence intensity (a.u.). Regarding “AATCTATCCCAGCCTAAATCTCACTGTTTCATGCACAACTCGGAGTCACCTAGTGCAG”, the binding signal was 8350 fluorescence intensity (a.u.). The figure for “TACTTATATTTACTTGCAGATCAGTTGCCTGCCAATACCGCGGAGTCACCTAGTGCAG” is 8390 fluorescence intensity (a.u.); for “AATCGCTTTCTCTCTCTTCTTCCTTGCTCTCTCATACAACCGGAGTCACCTAGTGCAG” it is 10200 fluorescence intensity (a.u.); for “TTCACACCGTCGTATTTGCCACTTTACTGACGCTCGAAGCCGGAGTCACCTAGTGCAG” it is 8060 fluorescence intensity (a.u.). The figure for “CCGGTCCTTCACCCACTTCAGCTTCACGTTCACCAGCGTCCGGAGTCACCTAGTGCAG” is 10200 fluorescence intensity (a.u.). “TTATATTTTGGGACGGAGTATTACTTTGAATCCCTTTTCCCGGAGTCACCTAGTGCAG”: the binding signal was 8280 fluorescence intensity (a.u.). As for “TAAGCACAGTTGACTTTTTTTTTGGTGTGTTCCGGTGTATCGGAGTCACCTAGTGCAG”, the binding signal is 20900 fluorescence intensity (a.u.). The figure for “ATTGTCCATGATGTTCTTCCTTTTCTTTTTCGTTGTCAAACGGAGTCACCTAGTGCAG” is 10300 fluorescence intensity (a.u.); for “GTGGTGGTGGTGTGTGAGCTCGGGGCTTGGGGTTTTGCGGCGGAGTCACCTAGTGCAG” it is 13300 fluorescence intensity (a.u.); for “TTGATTTTTTTAGCACATGTTTGACCGTTCGTCTTATTAACGGAGTCACCTAGTGCAG” it is 13200 fluorescence intensity (a.u.). The figure for “GGCCTCTCAACTGACCCGTCTGCGAAATATGTTTATTTTCCGGAGTCACCTAGTGCAG” is 8060 fluorescence intensity (a.u.); for “TGCTTGCTTGCTTGGTTTGATTGGTGGAGGTGGGAGGAGTCGGAGTCACCTAGTGCAG” it is 8520 fluorescence intensity (a.u.); for “GCCATCCTCCGCGACGCACATCGTCCGTCCCACCACGATGCGGAGTCACCTAGTGCAG” it is 10400 fluorescence intensity (a.u.). The figure for “AGTTTTTGCTTGTAACGTTTCACCACTCGTCTTATTCAAACGGAGTCACCTAGTGCAG” is 8340 fluorescence intensity (a.u.). With “CATCGAGTAGCCGCCGCCGCCACCTGGTGCTCGTGACGCCCGGAGTCACCTAGTGCAG”, the binding signal is 8670 fluorescence intensity (a.u.).

Consider “TTGTTGCAGCCTCGCAGTAAGATTCCTTGTTTTTCTTAGCCGGAGTCACCTAGTGCAG”, for which the binding signal was 8620 fluorescence intensity (a.u.). As for “GGGCCCCAGTCAGGGTGCGGGGCCACGGAGGGGTCGGGGACGGAGTCACCTAGTGCAG”, the figure is 9260 fluorescence intensity (a.u.); as for “CCGTTTCCCGCCGCTGTCTCCCGCCGGAGCCGCCCCTGCTCGGAGTCACCTAGTGCAG”, 9030 fluorescence intensity (a.u.). With “AGATCAGGTTTTCTCTTTGGTTGATTGTGTGTGGAAGATCCGGAGTCACCTAGTGCAG”, the binding signal is 10100 fluorescence intensity (a.u.). The figure for “GAGCTCCTGTTGGTCGGGGACGTTTCGCGTTGGTTCCTCTCGGAGTCACCTAGTGCAG” is 12000 fluorescence intensity (a.u.); for “TTTGGTAAGATTTGAACGGTTGGTTGTATAGGTCATTGACCGGAGTCACCTAGTGCAG” it is 16900 fluorescence intensity (a.u.); for “GCATTCGTTTCAGGCTGTTCCCAACCTCTCTCCCTTGTTTCGGAGTCACCTAGTGCAG” it is 12000 fluorescence intensity (a.u.).
